# Inconclusive results are not listed. Calls of active or inactive are those of the source. How the source made its calls: active means hit-call score of the fitted dose curve at least 0.9, where 1 is the maximum; inconclusive means response in the unintended direction; inactive means score below 0.9.
# Experiments:
# [1] = ACEA_ER_AUC_viability: ACEA Biosciences xCELLigence Real-Time Cell Analysis on Estrogen Receptor Agonism for Viability (AID 2283782);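 further: hit means loss of impedance signal meaning reduced cell growth or viability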
# Summary of the method: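 Read-out: real-time electrical impedance (RT-CES) area under curve, loss of signal taken as reduced viability, normalized to DMSO baseline. T-47D cells, charcoal-stripped serum medium, compounds up to 100 uM final, continuous exposure, 80 h.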
# [2] = STM_H9_NormalizedViability: Cytotoxicity Assessment at 120 hours in the Stemina devTOX quickPredict H9 human embryonic stem cell (hESC)-based Assay (AID 2283784)
# Summary of the method: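 Viability endpoint: background-corrected CellTiter-Fluor RFU expressed relative to the 0.1% DMSO mean on each plate. Undifferentiated H9 cells were treated with daily re-dosing and media change, and loss of signal was fitted.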
# [3] = ATG_M_06_XSP1: Attagene TRANS-FACTORIAL Multi-Species (XSP1) HepG2 Assay for M06 Transcription Factor (Internal Marker) (AID 2283790)
# Summary of the method: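 This background-control readout tracks M06 reporter mRNA, measured by RT-PCR and capillary electrophoresis. HepG2 cells transiently carrying the GAL4-UAS reporter panel were dosed for 24 h with 3 nM 6-alpha-fluorotestosterone added for partial AR stimulation; increases were scored relative to DMSO.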
# [4] = ATG_M_61_XSP1: Attagene TRANS-FACTORIAL Multi-Species (XSP1) HepG2 Assay for M61 Transcription Factor (Internal Marker) (AID 2283797)
# Summary of the method: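 Background-control readout: reporter transcripts measured by RT-PCR and capillary electrophoresis 24 h after dosing transiently transfected HepG2 multi-reporter cells, with 3 nM 6-alpha-fluorotestosterone present. Fitted in the positive direction relative to DMSO.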
# AR (gene 367) [5] = biological target: AR (gene 367) (UniProt P10275); test: ACEA_AR_agonist_80hr: ACEA Biosciences xCELLigence Real-Time Cell Analysis on Androgen Receptor Agonism for Proliferation (AID 2283783);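 further: hits increase impedance growth signal above DMSO baseline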
# Method: ACEA_AR_agonist is a cell-based, single-readout assay that uses 22Rv1, a human prostate cancer cell line, with measurements taken at 80 hours after chemical dosing in a 384-well plate, although TO5 and TO6 (mc0.srcf) used a 96-well plate. Differences in plate size can be ignored given data normalization.ACEA_AR_agonist_80hr is one of two assay component(s) measured or calculated from the ACEA_AR assay. It is designed to make measurements of real-time cell-growth kinetics, a form of growth reporter, as detected with electrical impedance signals by Real-Time Cell Electrode Sensor (RT-CES) technology.Data from the assay component ACEA_AR_agonist_80hr was analyzed in the positive analysis fitting direction relative to DMSO as the negative control and baseline of activity. Using a type of growth reporter, measures of the cells for gain-of-signal activity can be used to understand the signaling at the pathway-level as they relate to the geneAR Furthermore, this assay endpoint can be referred to as a primary readout, because this assay has produced multiple assay endpoints where this one serves a signaling function. To generalize the intended target to other relatable targets, this assay endpoint is annotated to the nuclear receptor intended target family, where the subfamily is steroidal.
# The xCELLigence system Multi-E-Plate stations were used to measure the time-dependent response to chemicals. Each compound was tested in an eight-point, 1:4 serial dilution series starting at a maximum final concentration of 100 uM. A maximum starting concentration of 0.5% DMSO was present in the 100 uM chemical samples and was diluted along with the test article dilution series. The screen was performed in biological duplicate using two separate, 96-well, E-Plates 96 for each dilution series (n = 2). Positive controls (MG132 and testosterone) and a negative control (assay media) were tested in quadruplicate on each testing plate. […] Reference compounds were tested with 8 concentrations with 1:5 serial dilutions. All screening was carried out by ACEA Biosciences, Inc. (San Diego, CA). 22Rv1 cells purchased from ATCC were maintained in media supplemented with 10% fetal bovine serum (FBS). Before screening, 22Rv1 cells were preconditioned in assay medium. Cells were then detached and seeded in E-Plates 96 in assay medium. After overnight monitoring of growth once every hour, compounds were added to […] cells and remained in the medium until the end of the experiment. Cellular responses were then recorded once every 5 min for the first 5 h, and once every hour for an additional 100 h.
# AR (gene 367) [6] = biological target: AR (gene 367) (UniProt P10275); test: ACEA_AR_antagonist_80hr: ACEA Biosciences xCELLigence Real-Time Cell Analysis on Androgen Receptor Antagonism for Proliferation (AID 2283787);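 further: hits lower the impedance growth signal relative to DMSO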
# Summary of the method: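 Measures real-time proliferation of 22Rv1 prostate cancer cells by electrode impedance at 80 hours after dosing. Test articles ran at eight concentrations (1:4 steps, top 100 uM final) in biological duplicate.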
# [7] = biological target: Estrogen receptor beta (Homo sapiens) (UniProt Q92731); test: ATG_hERb_XSP1: Attagene TRANS-FACTORIAL Multi-Species (XSP1) HepG2 Assay for human Estrogen Receptor (ESR2) (AID 2283788)
# Summary of the method: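 Transient MRTU transfection of HepG2; ERβ–GAL4 TRANS format; 24 h dosing; 3 nM 6α-fluorotestosterone co-added; RNA → RT-PCR → 6-FAM primer extension → CE; activity vs DMSO.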
# [8] = biological target: GAL4 Transcription Factor (Internal Marker), GAL4 (gene 855828) (UniProt P04386); test: ATG_GAL4_XSP1: Attagene TRANS-FACTORIAL Multi-Species (XSP1) HepG2 Assay for GAL4 Transcription Factor (Internal Marker) (AID 2283789)
# Method: ATG_XSP1_multi-species_TRANS is a cell-based, multiplexed assay created by modifying the existing Attagene TRANS-FACTORIAL system to include a panel of nuclear receptors from some or all the following species: human (Homo sapiens), mouse (Mus musculus), frog (Xenopus laevis), zebrafish (Danio rerio), chicken (Gallus gallus), and turtle (Chrysemys picta). The ECOTOX-FACTORIAL format uses HepG2, a human liver cell line, with measurements taken at 24 hours after chemical dosing in a 24-well plate. Xsp1 included 3 nM 6-alpha-fluorotestosterone to partially stimulate the androgen receptor.ATG_GAL4_XSP1 is one of 29 assay components measured or calculated from the ATG_XSP1_multi-species_TRANS assay. It is designed to make measurements of mRNA induction, a form of inducible reporter, as detected with fluorescence intensity signals by Reverse transcription polymerase chain reaction (RT-PCR) and Capillary electrophoresis technology.This assay endpoint, ATG_GAL4_XSP1, was analyzed in the positive analysis fitting direction relative to DMSO as the negative control and baseline of activity. Using a type of inducible reporter, measures of mRNA for gain-of-signal activity can be used to understand the background control at the transcription factor-level as they relate to the gene. Furthermore, this assay endpoint can be referred to as a secondary readout, because this assay has produced multiple assay endpoints where this one serves a background control function. To generalize the intended target to other relatable targets, this assay endpoint is annotated to the background measurement intended target family, where the subfamily is baseline control.
# Human liver HepG2 cells are transiently transfected with multiple reporter transcription units (MRTUs) in 6-well plates using FuGene 6 reagent (Roche; 3 ml FuGene/1 mg DNA). The MRTU constructs are regulated by a cis-regulating element (promoter). […] A major difference between the CIS and TRANS system is that in CIS activities of endogenous TFs are measured, whereas the TRANS assay evaluates changes in activities of exogenous, chimeric NR-Gal4 proteins. […] At the end of 24 hour incubation, total RNA was isolated using TriZol reagent (Invitrogen). The isolated RNA is then reverse-transcribed using oligo(dT) primer and Mo-MLV reverse transcriptase (Invitrogen) with DNAse I (Ambion) treatment for 30 min. The one-tenth of the produced cDNA was amplified by PCR using Taq DNA polymerase (Invitrogen) and two reporter sequence-specific primers. The PCR products were fluorescently labeled by primer extension with 6-arboxyfluorescein (6-FAM) 5'-labeled reporter sequence-specific primer (2 min at 95 C, 20 s at 68 C and 10 min at 72 C) and these products were digested with 5U of HpaI (New England Biolabs) for 2h at 37 C. The fragments were purified using Qiaquick PCR columns (Qiagen), analyzed on an ABI 3130xL genetic analyzer (Applied Biosystems) with peak positions identified by using a set of X-rhodamine (ROX)-labeled MapMarker1000 molecular weight standards (BioVentures). The raw capillary electrophoresis data was processed using Attagraph software (Attagene).
# [9] = test system: turtle Androgen Receptor (AR), gene 101947425; test: ATG_trAR_XSP1: Attagene TRANS-FACTORIAL Multi-Species (XSP1) HepG2 Assay for turtle Androgen Receptor (AR) (AID 2283786)
# Summary of the method: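 Partial androgen stimulation is provided by 3 nM 6-alpha-fluorotestosterone in a multi-species trans-factorial panel expressing a turtle AR–GAL4 fusion in HepG2. After 24 h, reporter mRNA is measured by RT-PCR and capillary electrophoresis and fitted upward against DMSO.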
# Sequence of AR (gene 367) (P10275 whole entry, looked up): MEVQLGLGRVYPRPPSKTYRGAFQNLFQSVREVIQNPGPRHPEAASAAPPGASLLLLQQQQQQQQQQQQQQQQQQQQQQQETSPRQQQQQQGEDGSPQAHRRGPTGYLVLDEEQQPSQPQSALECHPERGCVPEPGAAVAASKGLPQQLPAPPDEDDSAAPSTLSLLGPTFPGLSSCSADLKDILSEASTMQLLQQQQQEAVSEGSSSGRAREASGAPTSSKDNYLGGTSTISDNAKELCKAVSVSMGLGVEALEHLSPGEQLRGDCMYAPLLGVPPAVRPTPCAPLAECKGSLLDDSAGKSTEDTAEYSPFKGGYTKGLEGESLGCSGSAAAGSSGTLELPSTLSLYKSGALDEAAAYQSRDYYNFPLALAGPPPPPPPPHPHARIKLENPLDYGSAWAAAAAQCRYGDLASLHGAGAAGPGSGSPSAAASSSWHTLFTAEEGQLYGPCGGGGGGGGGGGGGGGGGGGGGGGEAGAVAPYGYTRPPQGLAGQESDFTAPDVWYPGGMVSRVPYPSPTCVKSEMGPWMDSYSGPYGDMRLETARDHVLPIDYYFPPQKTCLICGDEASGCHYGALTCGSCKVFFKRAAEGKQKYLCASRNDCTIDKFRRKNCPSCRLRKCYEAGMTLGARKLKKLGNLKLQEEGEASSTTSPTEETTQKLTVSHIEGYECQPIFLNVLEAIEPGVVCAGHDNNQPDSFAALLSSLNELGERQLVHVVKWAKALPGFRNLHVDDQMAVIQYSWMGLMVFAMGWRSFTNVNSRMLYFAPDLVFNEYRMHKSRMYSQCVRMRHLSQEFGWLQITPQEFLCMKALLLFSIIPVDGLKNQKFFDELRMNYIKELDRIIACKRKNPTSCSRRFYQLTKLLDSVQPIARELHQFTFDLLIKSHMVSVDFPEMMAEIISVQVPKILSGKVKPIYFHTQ
# Sequence of Estrogen receptor beta (Homo sapiens) (Q92731 whole entry, looked up, the tested form may be a part): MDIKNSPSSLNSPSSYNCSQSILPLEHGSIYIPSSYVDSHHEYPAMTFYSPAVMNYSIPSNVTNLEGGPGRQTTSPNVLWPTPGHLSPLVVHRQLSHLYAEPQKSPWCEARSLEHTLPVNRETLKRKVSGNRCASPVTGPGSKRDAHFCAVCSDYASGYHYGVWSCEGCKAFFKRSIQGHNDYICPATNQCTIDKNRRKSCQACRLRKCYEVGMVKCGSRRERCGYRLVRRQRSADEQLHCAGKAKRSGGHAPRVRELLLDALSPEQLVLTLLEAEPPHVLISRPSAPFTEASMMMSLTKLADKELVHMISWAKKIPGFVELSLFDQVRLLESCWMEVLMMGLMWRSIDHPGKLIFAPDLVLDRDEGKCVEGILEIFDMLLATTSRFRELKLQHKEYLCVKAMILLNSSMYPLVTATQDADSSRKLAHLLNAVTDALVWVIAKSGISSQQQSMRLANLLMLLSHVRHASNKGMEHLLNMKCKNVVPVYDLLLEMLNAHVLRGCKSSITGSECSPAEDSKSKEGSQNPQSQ
# Sequence of GAL4 Transcription Factor (Internal Marker), GAL4 (gene 855828) (P04386 whole entry, looked up, the tested form may be a part): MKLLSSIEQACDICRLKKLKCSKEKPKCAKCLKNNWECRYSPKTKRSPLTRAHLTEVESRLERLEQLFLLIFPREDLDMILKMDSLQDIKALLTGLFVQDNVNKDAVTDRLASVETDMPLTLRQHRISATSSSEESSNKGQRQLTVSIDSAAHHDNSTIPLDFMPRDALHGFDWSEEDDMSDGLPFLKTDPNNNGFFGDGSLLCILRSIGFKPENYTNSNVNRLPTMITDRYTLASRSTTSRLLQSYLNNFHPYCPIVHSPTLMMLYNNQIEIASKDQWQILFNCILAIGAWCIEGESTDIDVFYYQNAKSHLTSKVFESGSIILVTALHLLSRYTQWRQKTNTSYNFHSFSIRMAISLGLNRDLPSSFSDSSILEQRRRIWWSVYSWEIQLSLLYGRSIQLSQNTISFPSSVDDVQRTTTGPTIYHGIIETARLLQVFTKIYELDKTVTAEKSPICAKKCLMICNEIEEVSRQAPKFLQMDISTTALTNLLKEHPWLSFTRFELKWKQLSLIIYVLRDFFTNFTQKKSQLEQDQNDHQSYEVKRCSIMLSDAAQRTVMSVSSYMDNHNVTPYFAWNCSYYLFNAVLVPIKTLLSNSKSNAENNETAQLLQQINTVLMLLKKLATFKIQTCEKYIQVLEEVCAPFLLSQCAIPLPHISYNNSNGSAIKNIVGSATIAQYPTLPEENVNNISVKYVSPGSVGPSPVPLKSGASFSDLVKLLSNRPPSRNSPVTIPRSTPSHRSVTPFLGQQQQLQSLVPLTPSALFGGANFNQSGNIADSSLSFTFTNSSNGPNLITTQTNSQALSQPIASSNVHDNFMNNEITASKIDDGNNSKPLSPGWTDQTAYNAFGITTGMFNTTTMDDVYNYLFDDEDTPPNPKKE
compound,measurement,setting,value
CCc1nn(C)c(C(=O)NCc2ccc(C(C)(C)C)cc2)c1Cl,outcome,[1],inactive
same,AC50,[2],2.12 µM (active)
CCOP(=S)(OCC)SCn1c(=O)oc2cc(Cl)ccc21,outcome,[3],inactive
same,outcome,[4],inactive
CC1=C(C(=O)Nc2ccccc2)SCCO1,outcome,AR (gene 367) [5],inactive
same,outcome,AR (gene 367) [6],inactive
CC1COC(Cn2cncn2)(c2ccc(Oc3ccc(Cl)cc3)cc2Cl)O1 (configuration not stated),AC50,[1],83.2 µM (active)
same,AC50,[2],6.39 µM (active)
CCCCNC(=O)n1c(NC(=O)OC)nc2ccccc21,AC50,[1],18.1 µM (active)
same,outcome,AR (gene 367) [5],inactive
same,AC50,[2],7.21 µM (active)
same,AC50,AR (gene 367) [6],71.7 µM (active)
CCON=C(CC)C1=C(O)CC(c2c(C)cc(C)cc2C)CC1=O (configuration not stated),outcome,[1],inactive
same,outcome,AR (gene 367) [6],inactive
O=C(O)c1nc(Cl)ccc1Cl,outcome,[1],inactive
C=CCC1=C(C)[C@@H](OC(=O)[C@@H]2[C@@H](C=C(C)C)C2(C)C)CC1=O,AC50,[1],89.8 µM (active)
same,outcome,[2],inactive
Fc1ccc(Oc2ccnc3cc(Cl)cc(Cl)c23)cc1,AC50,[1],80.2 µM (active)
CN(C)C(=S)SSC(=S)N(C)C,AC50,[1],91 µM (active)
same,outcome,AR (gene 367) [5],inactive
same,AC50,[2],50 µM (active)
same,AC50,AR (gene 367) [6],20.6 µM (active)
COc1ccc(C(c2ccc(OC)cc2)C(Cl)(Cl)Cl)cc1,AC50,[1],88.6 µM (active)
same,outcome,[7],inactive
same,outcome,[8],inactive
same,outcome,[3],inactive
same,outcome,[4],inactive
CC(C)(C)c1ccc(CSc2cnn(C(C)(C)C)c(=O)c2Cl)cc1,AC50,[2],0.12 µM (active)
same,outcome,[9],inactive
same,outcome,[7],inactive
same,outcome,[3],inactive
same,outcome,[4],inactive
